In the library only some 19% were active in any assay of this set; here they are far more common.
KB-V1 MDR tox: qHTS assay for MDR1-selective chemotherapeutics: Primary screen using the drug-selected MDR subline cells KB-V1 | Potency, µM (highest dose often 46.1 µM), usual class: cytotoxic | AID 1347076, 2019 | 400,000 compounds, 3.4% hits | KB-V1 MDR cells viability, CellTiter-Glo, 72 h; note: nearly all actives have a fitted effect of over 60% in size
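Following 72 h at 37 degrees C with compound, KB-V1 cell viability was read by CellTiter-Glo luminescence, medium being phenol-red-free DMEM plus 10% FBS; concentration-response parameters came from normalized, curve-fitted qHTS data.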
DT40 TDP1 no CPT: qHTS for Inhibitors of human tyrosyl-DNA phosphodiesterase 1 (TDP1): qHTS in cells in absence of CPT. DT40 Tdp1-/- hTDP1 cells, no CPT, ATP luminescence, 48 h. Potency, µM (highest dose often 46.2 µM), for the others: at the top dose activity change, negative = growth inhibition, usual class: inhibitors. 420,000 compounds, 15% hits; note: nearly all actives have a fitted effect of over 55% in size
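A cellular qHTS used chicken DT40 cells lacking endogenous Tdp1 but carrying stably transfected human TDP1. Compounds were applied without camptothecin, and cell growth kinetics were judged by ATP-dependent luminescence after ≥48 hr.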
HT1080 IDH1KD tx: qHTS for induction of synthetic lethality in tumor cells producing 2HG: qHTS for the HT-1080-IDH1KD cell line; HT-1080 IDH1 knockdown viability, ATP luminescence, 48 h; 360,000 compounds, 2% hits; Potency, µM (top dose mostly 46.1 µM), without a hit: top-dose activity, negative = toxicity, most hits filed as cytotoxic;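 note: 0% = DMSO wells and -100% = cell-free medium wells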
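Luminescent ATP read-out (CellTiter-Glo, 10 min at room temperature) after 48 h compound exposure at 37 °C gave viability of IDH1-knockdown HT-1080 cells. Activity was normalised to DMSO and cell-free wells, then fitted as concentration-response curves.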
KB-3-1 cytotox: qHTS assay for MDR1-selective chemotherapeutics: Primary screen using the parental adenocarcinoma cell KB-3-1 | Potency, µM (titrated, usually from 46.1 µM), actives largely listed as cytotoxic | 400,000 compounds, 1.4% hits | AID 1347075, 2019 | KB-3-1 viability, CellTiter-Glo ATP luminescence, 72 h; note: nearly all actives have a fitted effect of over 60% in size
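Viability of parental KB-3-1 cells, measured by CellTiter-Glo luminescence, followed a 72 h incubation at 37 °C with pinned compounds in phenol-red-free DMEM containing 10% FBS.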
TDP1 cell CPT: qHTS for Inhibitors of human tyrosyl-DNA phosphodiesterase 1 (TDP1): qHTS in cells in presence of CPT; chicken DT40 Tdp1-/-;hTDP1 cells + 20 nM CPT, ATP luminescence, 48 h; Potency, µM (series often up to 46.2 µM), for inactives: at the highest dose activity change, negative = growth inhibition, most hits filed as inhibitors; 420,000 compounds, 12% hits; AID 686979, 2013; note: nearly all actives have a fitted effect of over 55% in size
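Cell growth measured by CellTiter-Glo luminescence after a minimum 48 h, 37 C compound exposure with 20 nM CPT in Tdp1-knockout DT40 cells stably expressing hTDP1, seeded 400/well; qHTS titration format.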
HT1080NT lethal: qHTS for induction of synthetic lethality in tumor cells producing 2HG: qHTS for the HT-1080-NT fibrosarcoma cell line. HT-1080-NT fibrosarcoma viability, CellTiter-Glo ATP luminescence, 48 h. Potency, µM (highest dose often 46.1 µM), for inactives: at the highest dose activity, negative = less viability, usual class: cytotoxic. 360,000 compounds, 1.6% hits;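 note: NT is the 2HG producing partner of a matched IDH1 knockdown line; 0% = DMSO-treated cells and -100% = media-only wells without cells; nearly all actives have a fitted effect of over 55% in size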
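Compounds were tested in concentration-response format on HT-1080-NT cells for 48 hours at 37 degrees C. Cell viability came from CellTiter-Glo luminescence; curves were classified by r2, response magnitude and activity.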
* = called active by the depositor. Calls come from the whole dose curve; as a rule, active = well fitted curve in the direction sought with a large enough effect; inconclusive = small, poorly fitted or top-dose-only effect, or another doubt; inactive = no such curve, though single readings can be large; an effect the other way counts as inactive or inconclusive. Unless noted, % is set by controls: 0 for no effect and ±100 for the full control effect; potency is the fitted concentration of half-maximal effect.

Screening O=C(CCCSc1ccccc1)Nc1ccc(Cl)c(S(=O)(=O)N2CCOCC2)c1 returned KB-V1 MDR tox 2.59µM*, DT40 TDP1 no CPT 18.4µM*, HT1080 IDH1KD tx -18.4%, KB-3-1 cytotox inconclusive, TDP1 cell CPT 16.4µM* and HT1080NT lethal 0.7%.
Screening CCOC(=O)C1CCN(c2nc3ccccc3nc2C(C#N)C(=O)OC(C)COC)CC1 (stereo not given) returned KB-V1 MDR tox inactive, DT40 TDP1 no CPT 18.4µM*, HT1080 IDH1KD tx -1.6%, KB-3-1 cytotox inactive, TDP1 cell CPT 20.6µM* and HT1080NT lethal -4.1%.
Screening CC(=O)Nc1ccc2c(c1)C(=O)c1ccccc1C2=O returned KB-V1 MDR tox inactive, DT40 TDP1 no CPT inconclusive, HT1080 IDH1KD tx -3.1%, KB-3-1 cytotox inactive, TDP1 cell CPT inconclusive and HT1080NT lethal -5.8%.
For CN(CC(=O)Nc1ccccc1Cl)C(=O)c1cccc(S(=O)(=O)N2CCN(c3ccccc3)CC2)c1 the results were KB-V1 MDR tox inactive, DT40 TDP1 no CPT inconclusive, HT1080 IDH1KD tx -20.4%, KB-3-1 cytotox inactive, TDP1 cell CPT inconclusive and HT1080NT lethal -8.8%.
For Cc1cnc(NC(=O)C2CC(=O)N(c3ccc4c(c3)OCCO4)C2)s1 (stereo not given) the results were KB-V1 MDR tox 14.6µM*, DT40 TDP1 no CPT -9.1%, HT1080 IDH1KD tx -15.6%, KB-3-1 cytotox inactive, TDP1 cell CPT -3.2% and HT1080NT lethal -0.1%.
For NS(=O)(=O)c1ccc(NC(=O)Cc2c(F)cccc2Cl)cc1 the results were KB-V1 MDR tox inactive, DT40 TDP1 no CPT -7.7%, HT1080 IDH1KD tx 0.6%, KB-3-1 cytotox inactive, TDP1 cell CPT -5.1% and HT1080NT lethal -6.4%.
CC(C)NC(=O)OCc1c(COC(=O)NC(C)C)c([N+](=O)[O-])n2c1CCC2 was read as KB-V1 MDR tox inconclusive, DT40 TDP1 no CPT 3.6%, HT1080 IDH1KD tx 3.2%, KB-3-1 cytotox inactive, TDP1 cell CPT -15.6% and HT1080NT lethal 8.7%.
Screening Fc1ccc(CSc2nnc(-c3cccnc3)o2)cc1 returned KB-V1 MDR tox inactive, DT40 TDP1 no CPT -14.8%, HT1080 IDH1KD tx -1.5%, KB-3-1 cytotox inactive, TDP1 cell CPT -8.6% and HT1080NT lethal -2.2%.
Screening Cc1ccc(C(=O)C(C)OC(=O)CCN2C(=O)C3C4C=CC(C5CC45)C3C2=O)cc1 (stereo not given) returned KB-V1 MDR tox inactive, DT40 TDP1 no CPT 5.6%, HT1080 IDH1KD tx 12.8%, KB-3-1 cytotox inactive, TDP1 cell CPT 9.3% and HT1080NT lethal 1.9%.
`CN1CCN(NC(=O)c2cccc(C(F)(F)F)c2)CC1` gave KB-V1 MDR tox inactive, DT40 TDP1 no CPT -9.6%, HT1080 IDH1KD tx 16.7%, KB-3-1 cytotox inactive, TDP1 cell CPT 2.4% and HT1080NT lethal 24.7%.
Cc1ccc(NC(=O)CC2CCCC2)c(Br)c1 was read as KB-V1 MDR tox inactive, DT40 TDP1 no CPT 1.9%, HT1080 IDH1KD tx 1.8%, KB-3-1 cytotox inactive, TDP1 cell CPT 9.3% and HT1080NT lethal 1.6%.
`Cc1cccc(C(=O)O/N=C(\N)Cc2ccc([N+](=O)[O-])cc2)c1` gave KB-V1 MDR tox inconclusive, DT40 TDP1 no CPT -22.3%, HT1080 IDH1KD tx -13.8%, KB-3-1 cytotox inconclusive, TDP1 cell CPT 25.9µM* and HT1080NT lethal inconclusive.
For CN(C)c1ccc(/C=N/NC(=O)C(=O)/C=C2\NC3(CCCC3)Cc3ccccc32)cc1 the results were KB-V1 MDR tox 18.4µM*, DT40 TDP1 no CPT 20.6µM*, HT1080 IDH1KD tx -16.4%, KB-3-1 cytotox inactive, TDP1 cell CPT 25.9µM* and HT1080NT lethal -4.5%.
N#C/C(=C\N1CCN(Cc2ccc3c(c2)OCO3)CC1)c1nc2ccccc2s1 was read as KB-V1 MDR tox 20.6µM*, DT40 TDP1 no CPT inconclusive, HT1080 IDH1KD tx inconclusive, KB-3-1 cytotox inconclusive, TDP1 cell CPT inconclusive and HT1080NT lethal inconclusive.
For CCOC(=O)N1CCC(Nc2c(NCCCN(CC)Cc3ccccc3)c(=O)c2=O)CC1 the results were KB-V1 MDR tox inactive, DT40 TDP1 no CPT -8.0%, HT1080 IDH1KD tx 7.5%, KB-3-1 cytotox inactive, TDP1 cell CPT -5.9% and HT1080NT lethal 2.8%.
`Cc1ccc(CC(=O)O/N=C(\N)Cc2ccc([N+](=O)[O-])cc2)cc1` gave KB-V1 MDR tox inactive, DT40 TDP1 no CPT -27.0%, HT1080 IDH1KD tx 16.8%, KB-3-1 cytotox inactive, TDP1 cell CPT 7.0% and HT1080NT lethal 2.9%.
Oc1ccc(/C=N/Nc2cc(N3CCOCC3)nc(N3CCOCC3)n2)cc1 was read as KB-V1 MDR tox inconclusive, DT40 TDP1 no CPT 20.6µM*, HT1080 IDH1KD tx inconclusive, KB-3-1 cytotox inactive, TDP1 cell CPT 16.4µM* and HT1080NT lethal inconclusive.
`O=C(CSc1nnnn1-c1ccc(Cl)cc1)Nc1cccnc1Cl` gave KB-V1 MDR tox 16.4µM*, DT40 TDP1 no CPT inconclusive, HT1080 IDH1KD tx 20.5%, KB-3-1 cytotox inactive, TDP1 cell CPT 23.1µM* and HT1080NT lethal 4.1%.
`CCOC(=O)c1ccc(NC(=O)c2ccc(=O)n(Cc3cccc(C)c3)c2)cc1` gave KB-V1 MDR tox inconclusive, DT40 TDP1 no CPT 16.4µM*, KB-3-1 cytotox inactive and TDP1 cell CPT 20.6µM*.
`CCOC(=O)N1CCN(C(=O)Cc2ccccc2[N+](=O)[O-])CC1` gave KB-V1 MDR tox inconclusive, DT40 TDP1 no CPT 5.0%, HT1080 IDH1KD tx -6.8%, KB-3-1 cytotox inactive, TDP1 cell CPT -20.5% and HT1080NT lethal -0.1%.
For CCOc1ccccc1CN1CCC(n2nccc2NC(=O)CCCc2ccccc2)CC1 the results were KB-V1 MDR tox inactive, DT40 TDP1 no CPT 18.4µM*, HT1080 IDH1KD tx -26.0%, KB-3-1 cytotox inactive, TDP1 cell CPT inconclusive and HT1080NT lethal -2.9%.
`NC(=O)c1ccccc1NC(=S)NC(=O)CCc1ccccc1` gave KB-V1 MDR tox inactive, DT40 TDP1 no CPT 2.59µM*, HT1080 IDH1KD tx 3.26µM*, KB-3-1 cytotox inactive, TDP1 cell CPT 3.66µM* and HT1080NT lethal 3.26µM*.
Screening CCCCNC(=O)C[C@@H]1C[C@@]2(C(=O)OC)CCCCC=C2N(CCc2ccc(OC)c(OC)c2)C1=O returned KB-V1 MDR tox inconclusive, DT40 TDP1 no CPT 23.1µM*, HT1080 IDH1KD tx 0.7%, KB-3-1 cytotox inactive, TDP1 cell CPT inconclusive and HT1080NT lethal -3.5%.
For Cn1nnnc1SCCNCc1ccccc1OCc1ccccc1F the results were KB-V1 MDR tox inactive, DT40 TDP1 no CPT inconclusive, KB-3-1 cytotox inactive and TDP1 cell CPT 18.4µM*.

Screens as filed in PubChem.
